S1P4 agonist – agonists of human S1P4 receptor | activation, % at 4.98 µM | S1P4-expressing cell line, agonist reporter assay | 0.35% of 220,000 active | O95977; in the data active = activation above about 11%;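 also: 0% = DMSO vehicle and 100% = reference agonist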
Target sequence (O95977 whole entry, looked up): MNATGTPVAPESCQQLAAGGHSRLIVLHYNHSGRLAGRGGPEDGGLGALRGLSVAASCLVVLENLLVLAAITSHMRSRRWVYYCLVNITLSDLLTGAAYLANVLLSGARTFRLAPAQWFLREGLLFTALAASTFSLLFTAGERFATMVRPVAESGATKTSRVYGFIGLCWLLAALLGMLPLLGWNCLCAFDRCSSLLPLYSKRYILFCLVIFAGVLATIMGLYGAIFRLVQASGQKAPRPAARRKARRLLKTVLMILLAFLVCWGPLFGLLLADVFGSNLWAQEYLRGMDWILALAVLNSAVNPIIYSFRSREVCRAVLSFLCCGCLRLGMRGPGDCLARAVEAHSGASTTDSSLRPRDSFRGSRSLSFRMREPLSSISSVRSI
S1P4 antag – blocks the human S1P4 receptor; O95977; 0.26% of 220,000 active; AID 1510; inhibition, % at 4.98 µM; S1P4-expressing cells, antagonist mode, reporter read-out; in the data active = inhibition above about 29%;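 also: 0% = wells stimulated with agonist and 100% = vehicle wells without agonist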
CHOP inh – inhibitors of CHOP induction in ER stress response; CHO-K1 CHOP-promoter luciferase, tunicamycin-induced, 15-18 h; inhibition, % at 10 µM; 3.8% of 220,000 active; AID 2732;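 active = compounds that reduced the stress-induced luciferase reporter signal by more than about 70% of percent inhibition, limit read from the data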;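 also: 0% = tunicamycin plus vehicle and 100% = wells without tunicamycin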
Hsp70 act – switches on Hsp70 transcription; HeLa Hsp70 promoter luciferase reporter, luminescence; scaled: vehicle 0, proteasome-inhibitor control 100%; activation, % at 10 µM; 0.04% of 200,000 active;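 active = activation above the mean across all tested compounds plus 3 SD, cutoff set per campaign, cut at about 5.5% in these data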;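 also: 100% = MG132 at 30 µM as the positive control and 0% = DMSO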
Starred values were filed as active, the others as inactive; . = no result given. A selection: hits, their analogues and other compounds. The true share with any hit is near 4.2%.

SMILES | S1P4 agonist | S1P4 antag | CHOP inh | Hsp70 act
O=C(NCCSCc1ccco1)Nc1cc(Cl)cc(Cl)c1 | 2 | 14 | 70* | .
COc1ccccc1CNC(=O)c1ccc2nc3[nH]c4ccccc4c3nc2c1 | 1 | -7 | 100* | 0
CCOC(=O)C1=C(c2ccccc2)NC(N)=NC1c1ccc(OCc2ccc(Cl)cc2)c(OC)c1 (stereo unspecified) | -1 | 10 | -5 | .
CN(C1CCCCC1)S(=O)(=O)c1ccc(S(=O)(=O)N2CCN(CCC#N)CC2)cc1 | 3 | -12 | 23 | 0
CCOc1cc(C2C(C(=O)OC)=C(C)N=C3SC(C)C(=O)N32)ccc1OC(C)=O (stereo unspecified) | 3 | -10 | -70 | 0
COc1ccccc1NC(=O)NCc1ccc2c(c1)OCO2 | 0 | -5 | 20 | 0
CCOC(=O)Cn1c(C)c(Br)c(=O)c2cccc(C)c21 | 1 | 3 | 92* | 0
COC(=O)C1=C(C)N(C)C(C)=C(C(=O)OC)C1c1ccc(Cl)cc1 | 2 | 4 | 72* | 0
CCCCCn1c(SCCc2ccccc2)nc2c1c(=O)[nH]c(=O)n2C | 0 | -4 | 93* | 0
COc1cccc(-n2c(SCC(=O)Nc3cc(C)on3)nc3ccccc3c2=O)c1 | 2 | -29 | -2 | 1
CCC(c1nnnn1C(C)(C)CC)N(CCCO)Cc1cc2cc(C)cc(C)c2[nH]c1=O (stereo unspecified) | 1 | -5 | 5 | 0
CCOP(=O)(c1ccccc1)c1nc(-c2ccccc2C)oc1N1CCCCC1 (stereo unspecified) | -1 | -5 | 91* | 0
CCn1c(Cn2nnc(-c3ccccc3)n2)nnc1SCC(=O)Nc1ccccc1 | 0 | -29 | 88* | 0
CC(=O)Nc1ccc(-c2cn3cc(C)ccc3n2)cc1 | 0 | -7 | 17 | -1
Cc1nc(CS(=O)(=O)c2ccccc2)cc(Sc2ccc(Cl)cc2Cl)n1 | -2 | -18 | 44 | 0
Cc1ccccc1OCc1nnc(SCCN2CCCC2)n1-c1ccccc1 | 2 | 4 | 17 | 1
CCOC(=O)N1CCN(S(=O)(=O)c2ccc(C(=O)Nc3nc4ccc(F)cc4s3)cc2)CC1 | 3 | -10 | 84* | 0
Fc1ccccc1N1CCN(Cc2nc(-c3ccccc3)no2)CC1 | 1 | -18 | 86* | 0
CC(C)c1ccc(CNC(=O)CSCC(=O)Nc2ccc3ccccc3c2)cc1 | 1 | -22 | 86* | 0
COc1ccccc1NC(=O)Nc1ccc(C(=O)N2CCCCC2)cc1 | 2 | -11 | -2 | .
COc1ccc(NC(=O)CC2C(=O)N(c3ccc(Cl)cc3)C(=S)N2CCc2ccncc2)cc1 (stereo unspecified) | 1 | -15 | 93* | 0
Cc1cc(C)c(C)c(OCCCOc2cccc3cccnc23)c1 | 1 | -6 | 81* | -1
O=[N+]([O-])c1ccc(CSc2nc3ccccc3o2)cc1 | 1 | 4 | 84* | 0
Cc1cc(C)c(/C=N/NC(=O)c2nnn(-c3nonc3N)c2COc2ccc(F)cc2)c(C)c1 | 0 | -5 | -6 | .
CCOC(=O)C(=N/O)/C(C)=N/NC(=O)C(=O)Nc1ccc(Cl)cc1 | 1 | 5 | 73* | .
SMILES | S1P4 agonist | S1P4 antag | CHOP inh | Hsp70 act
Cc1cc(Cl)ccc1Oc1ccc(C(N)=O)cc1[N+](=O)[O-] | 1 | -6 | 81* | 0
CCC(C)Sc1nc2c([nH]c3ccccc32)c(=O)n1C (stereo unspecified) | -2 | -10 | 10 | 0
Nc1nonc1C(=O)NCCNCc1c(OCc2ccccc2F)ccc2ccccc12 | 2 | 6 | 73* | 0
Cc1ccc(S(=O)(=O)c2nc(S(C)(=O)=O)sc2N(C)C)cc1 | -1 | -8 | 22 | 0
Cc1nc2cc(C(=O)O)ccc2n1-c1ccccc1 | 0 | -22 | 38 | 0
Cc1c(Cl)c([N+](=O)[O-])nn1Cc1ccc(C(=O)Nc2ccc(Cl)cn2)o1 | 0 | -17 | 16 | 0
CC(C)COc1ccc(CSCCNC(=S)Nc2ccccc2)cc1 | 1 | -10 | 83* | 0
COC(=O)c1cn(NC(=O)CC2CCCCC2)c(=O)c2ccccc12 | 1 | 6 | 72* | 0
C=CCn1c(SCc2ccc(Cl)cc2)nc2cc(C(=O)N3CCC(C(N)=O)CC3)ccc2c1=O | 3 | -21 | 83* | 0
CSc1ccc(CN(C)Cc2nc3cc(C(F)(F)F)ccc3c(=O)[nH]2)cc1 | 0 | -20 | 71* | 0
CCOC(=O)c1ccc(NC2=CC(=O)C(=O)c3ccccc32)cc1 | 2 | -21 | 17 | 0
Cc1ccccc1/C=C\c1nc2ccccc2c(=O)[nH]1 | 0 | -8 | 84* | 0
CCOC(=O)C1C(c2ccc(OC)cc2)N(C)OC1(O)C(F)(F)F (stereo unspecified) | -2 | 3 | -3 | 0
COc1ccc(/C(O)=C/C(=O)C(=O)NNC(=O)C(O)(c2ccccc2)c2ccccc2)cc1 | 1 | -11 | 22 | 0
Cc1ccc(N=N/C(=C\O)C(=O)c2ccc(Cl)cc2)cc1 | -1 | 4 | 95* | 1
O=[N+]([O-])c1cccnc1N1CCC(c2cc(-c3ccc(Cl)cc3Cl)n[nH]2)CC1 | 1 | 5 | 92* | 0
COCc1nnc(NC(=O)c2cc(Cl)ccc2OC)s1 | 1 | 5 | 22 | 0
CCN1CCC2(CC1)N=C(c1ccc(F)cc1)C(=S)N2C(=O)c1ccc(C(C)(C)C)cc1 | 2 | -18 | 93* | 0
COc1ccc(-c2ccnc(SCC(=O)c3ccc(OC)c(OC)c3)n2)cc1 | 2 | -16 | 25 | 0
Cn1c(N2CCN(C(=O)Nc3ccc(F)cc3)CC2)nc2ccccc21 | -2 | -19 | 8 | 0
CCC(CC)C(=O)Nc1ccc(Sc2ccc([N+](=O)[O-])cc2)cc1 | 8 | 7 | -31 | 0
c1ccc(NC2=Nc3cccc4cccc2c34)cc1 | 0 | 0 | 34 | 0
COc1ccc(-c2cc(N)n(S(=O)(=O)c3c(F)c(F)c(F)c(F)c3F)n2)cc1OC | 0 | 26 | . | 20*
CC(CN1CCOCC1)OC(=O)c1ccc(Br)cc1 (stereo unspecified) | -1 | -11 | 92* | 0
O=[N+]([O-])c1ccc(OCc2cccc(COc3ccc([N+](=O)[O-])cc3)n2)cc1 | 0 | -23 | 83* | 0
Cc1ccnc2nc(C(=O)NC3=NCCS3)nn12 | 0 | 13 | -7 | 0
COc1ccc(OC)c(NC(=O)Cn2cnc3c(cnn3-c3ccccc3)c2=O)c1 | 1 | -9 | 11 | 0
c1ccc(-c2nnc(CSc3nnc(-c4ccncc4)n3Cc3ccco3)o2)cc1 | -3 | 0 | -6 | 0

Screening data (PubChem)
